The full data set covers some 8,800 targets. This sample favours those with a hit. About 0.5% of all pairs of compound and target were hits. Unmarked numbers belong to inactive results.
Experiments:
Assay in all cases: log2 fold change, soluble protein after heating vs DMSO (PISA); higher = thermal stabilisation; K562 lysate, 10 uM; active = over 0.2 and 3.5 SD of the protein, either way, in both replicates (recomputed)
vemurafenib = compound: CCCS(=O)(=O)Nc1ccc(F)c(C(=O)c2c[nH]c3ncc(-c4ccc(Cl)cc4)cc23)c1F [vemurafenib]
How it was run: (§1)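 Soluble protein was defined as the supernatant remaining after 21,000xg for 90 min, following pooling of heated aliquots and adjustment to 0.5% NP-40 at 4°C. Before that, crude K562 extract at 1 mg/mL protein in PBS pH 7.4 with 1 mM MgCl2 was treated with 10 μM compound for 30 min and heated for 3 min across 48°C-58°C. Quantification used TMTpro 16plex LC-MS/MS with channel sums equalised, and values are log-two fold changes in thermal stability relative to solvent controls from duplicates.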

[1] = compound: CCCS(=O)(=O)Nc1ccc(F)c(C(=O)c2c[nH]c3ncc(Cl)cc23)c1F
How it was run: as §1

barasertib = compound: CCN(CCCOc1ccc2c(Nc3cc(CC(=O)Nc4cccc(F)c4)[nH]n3)ncnc2c1)CCOP(=O)(O)O [barasertib]
How it was run: as §1

[2] = compound: CC[C@@H]1C(=O)N(C)c2cnc(Nc3ccc(C(=O)NC4CCN(C)CC4)cc3OC)nc2N1C1CCCC1
How it was run: as §1

volasertib = compound: CC[C@@H]1C(=O)N(C)c2cnc(Nc3ccc(C(=O)N[C@H]4CC[C@H](N5CCN(CC6CC6)CC5)CC4)cc3OC)nc2N1C(C)C [volasertib]
How it was run: as §1

[3] = compound: CCn1c(C(=O)N(C2CC2)C2CC2)cc2c3c(ncn3C)c(Nc3cc(C)n(C)n3)nc21
How it was run: as §1

[4] = compound: CCn1cc(-c2ccnc3[nH]c(-c4cccc(CN(C)C)c4)cc23)c(-c2ccc(NC(=O)N(C)C)cc2)n1
How it was run: as §1

[5] = compound: CN1CCC(CNc2ccc3ncc(-c4cccc(OC(F)(F)F)c4)n3n2)CC1
How it was run: as §1

saracatinib = compound: CN1CCN(CCOc2cc(OC3CCOCC3)c3c(Nc4c(Cl)ccc5c4OCO5)ncnc3c2)CC1 [saracatinib]
How it was run: as §1

sotrastaurin = compound: CN1CCN(c2nc(C3=C(c4c[nH]c5ccccc45)C(=O)NC3=O)c3ccccc3n2)CC1 [sotrastaurin]
How it was run: as §1

alvocidib = compound: CN1CC[C@H](c2c(O)cc(O)c3c(=O)cc(-c4ccccc4Cl)oc23)[C@H](O)C1 [alvocidib]
How it was run: as §1

Tubastatin A = compound: CN1CCc2c(c3ccccc3n2Cc2ccc(C(=O)NO)cc2)C1 [Tubastatin A]
How it was run: as §1

[6] = compound: CNC(=O)C1=CC=CC=C1NC2=NC(=NC=C2Cl)NC3=C(C=C(C=C3)N4CCOCC4)OC
How it was run: as §1

defactinib = compound: CNC(=O)c1ccc(Nc2ncc(C(F)(F)F)c(NCc3nccnc3N(C)S(C)(=O)=O)n2)cc1 [defactinib]
How it was run: as §1

[7] = compound: CNc1nc(-c2ccc3c(N)n[nH]c3c2)cc(N2C[C@@H](C(=O)NC3CCCCC3)CC[C@H]2C)n1
How it was run: as §1

encorafenib = compound: COC(=O)N[C@@H](C)CNc1nccc(-c2cn(C(C)C)nc2-c2cc(Cl)cc(NS(C)(=O)=O)c2F)n1 [encorafenib]
How it was run: as §1

[8] = compound: COC(=O)[C@H](CCSC)NC(=O)C1=C(C=C(C=C1)NC[C@H](CS)N)C2=CC=CC=C2
How it was run: as §1

alisertib = compound: COc1cc(Nc2ncc3c(n2)-c2ccc(Cl)cc2C(c2c(F)cccc2OC)=NC3)ccc1C(=O)O [alisertib]
How it was run: as §1

[9] = compound: COc1cc2nc(-c3cc(F)ccc3O)nc(N[C@@H]3CNC[C@H]3C(C)(C)O)c2cc1OC
How it was run: as §1

gefitinib = compound: COc1cc2ncnc(Nc3ccc(F)c(Cl)c3)c2cc1OCCCN1CCOCC1 [gefitinib]
How it was run: as §1

Chain of UniProt Q8TAP6 (Q8TAP6 whole entry, looked up): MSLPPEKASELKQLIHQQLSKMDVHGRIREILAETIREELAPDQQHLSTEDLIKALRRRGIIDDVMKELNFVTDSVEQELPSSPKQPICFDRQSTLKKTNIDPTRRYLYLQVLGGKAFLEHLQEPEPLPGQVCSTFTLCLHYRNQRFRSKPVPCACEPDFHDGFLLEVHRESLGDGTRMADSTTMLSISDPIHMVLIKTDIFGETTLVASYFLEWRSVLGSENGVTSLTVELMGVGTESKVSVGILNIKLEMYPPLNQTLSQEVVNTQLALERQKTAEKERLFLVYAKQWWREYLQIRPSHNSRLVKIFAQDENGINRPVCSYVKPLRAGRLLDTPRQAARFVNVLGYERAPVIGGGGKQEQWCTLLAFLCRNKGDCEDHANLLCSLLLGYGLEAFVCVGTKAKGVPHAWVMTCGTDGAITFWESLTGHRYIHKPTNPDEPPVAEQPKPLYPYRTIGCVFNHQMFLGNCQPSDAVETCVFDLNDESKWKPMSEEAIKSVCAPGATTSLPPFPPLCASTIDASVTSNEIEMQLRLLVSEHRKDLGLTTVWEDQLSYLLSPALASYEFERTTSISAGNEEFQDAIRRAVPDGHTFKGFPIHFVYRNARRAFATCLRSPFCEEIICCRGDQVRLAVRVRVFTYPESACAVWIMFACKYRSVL
Chain of UniProt O95429 (O95429 whole entry, looked up): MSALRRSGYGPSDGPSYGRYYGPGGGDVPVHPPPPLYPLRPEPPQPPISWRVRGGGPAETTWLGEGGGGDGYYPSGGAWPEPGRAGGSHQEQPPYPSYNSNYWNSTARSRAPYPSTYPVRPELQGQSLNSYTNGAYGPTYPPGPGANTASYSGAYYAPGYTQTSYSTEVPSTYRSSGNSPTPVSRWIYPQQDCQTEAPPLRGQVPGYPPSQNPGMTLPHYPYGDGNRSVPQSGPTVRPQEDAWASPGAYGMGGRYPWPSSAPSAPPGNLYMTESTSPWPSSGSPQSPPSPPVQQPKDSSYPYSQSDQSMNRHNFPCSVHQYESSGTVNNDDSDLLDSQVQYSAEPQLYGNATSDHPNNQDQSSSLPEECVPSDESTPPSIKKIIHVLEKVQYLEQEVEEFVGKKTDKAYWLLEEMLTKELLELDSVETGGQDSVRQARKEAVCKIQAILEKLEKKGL
Chain of UniProt Q9Y2V0 (Q9Y2V0 whole entry, looked up): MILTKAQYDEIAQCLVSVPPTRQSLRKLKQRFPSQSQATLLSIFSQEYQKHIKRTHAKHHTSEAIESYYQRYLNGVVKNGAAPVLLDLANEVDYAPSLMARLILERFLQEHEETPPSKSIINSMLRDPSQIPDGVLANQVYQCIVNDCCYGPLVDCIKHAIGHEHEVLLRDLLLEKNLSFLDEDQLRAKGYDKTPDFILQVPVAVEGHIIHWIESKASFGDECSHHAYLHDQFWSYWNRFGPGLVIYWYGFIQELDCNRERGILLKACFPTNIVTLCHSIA
Chain of UniProt Q9H3K6 (Q9H3K6 whole entry, looked up): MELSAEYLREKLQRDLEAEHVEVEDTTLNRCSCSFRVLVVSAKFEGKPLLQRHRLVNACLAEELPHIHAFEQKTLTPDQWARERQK
Chain of UniProt Q8N4Q1 (Q8N4Q1 whole entry, looked up): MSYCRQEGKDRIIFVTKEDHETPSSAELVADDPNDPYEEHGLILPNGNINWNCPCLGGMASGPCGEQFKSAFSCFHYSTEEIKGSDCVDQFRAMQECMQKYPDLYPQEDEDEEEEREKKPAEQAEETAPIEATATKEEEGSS
Chain of UniProt Q5BKX5 (Q5BKX5 whole entry, looked up): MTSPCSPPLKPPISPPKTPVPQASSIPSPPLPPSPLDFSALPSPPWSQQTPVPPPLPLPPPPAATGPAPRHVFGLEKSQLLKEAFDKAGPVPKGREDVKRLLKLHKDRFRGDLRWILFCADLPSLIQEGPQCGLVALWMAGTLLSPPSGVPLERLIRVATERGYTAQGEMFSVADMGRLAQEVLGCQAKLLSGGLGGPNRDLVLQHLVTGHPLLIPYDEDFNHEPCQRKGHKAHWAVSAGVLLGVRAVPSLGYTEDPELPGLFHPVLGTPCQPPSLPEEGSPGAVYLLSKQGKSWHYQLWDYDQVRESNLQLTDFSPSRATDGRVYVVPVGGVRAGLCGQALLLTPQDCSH
Chain of UniProt P14635 (P14635 whole entry, looked up): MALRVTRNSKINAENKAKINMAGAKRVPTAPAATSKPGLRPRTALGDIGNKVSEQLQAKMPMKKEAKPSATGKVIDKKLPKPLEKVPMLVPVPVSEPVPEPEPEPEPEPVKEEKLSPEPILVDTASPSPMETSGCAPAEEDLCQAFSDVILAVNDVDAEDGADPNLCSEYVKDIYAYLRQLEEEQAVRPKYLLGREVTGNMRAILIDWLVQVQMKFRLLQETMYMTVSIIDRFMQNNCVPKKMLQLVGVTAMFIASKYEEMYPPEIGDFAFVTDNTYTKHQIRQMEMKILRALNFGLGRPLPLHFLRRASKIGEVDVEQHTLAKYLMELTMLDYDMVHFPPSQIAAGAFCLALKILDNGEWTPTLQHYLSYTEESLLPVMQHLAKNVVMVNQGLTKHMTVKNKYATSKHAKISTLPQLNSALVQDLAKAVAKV
Chain of UniProt Q8WUX2 (Q8WUX2 whole entry, looked up): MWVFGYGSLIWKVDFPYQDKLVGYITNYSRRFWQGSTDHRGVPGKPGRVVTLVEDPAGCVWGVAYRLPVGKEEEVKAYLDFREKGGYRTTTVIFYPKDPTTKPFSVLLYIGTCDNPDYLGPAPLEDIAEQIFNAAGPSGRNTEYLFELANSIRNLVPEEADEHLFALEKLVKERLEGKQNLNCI
Chain of UniProt P49589 (P49589 whole entry, looked up): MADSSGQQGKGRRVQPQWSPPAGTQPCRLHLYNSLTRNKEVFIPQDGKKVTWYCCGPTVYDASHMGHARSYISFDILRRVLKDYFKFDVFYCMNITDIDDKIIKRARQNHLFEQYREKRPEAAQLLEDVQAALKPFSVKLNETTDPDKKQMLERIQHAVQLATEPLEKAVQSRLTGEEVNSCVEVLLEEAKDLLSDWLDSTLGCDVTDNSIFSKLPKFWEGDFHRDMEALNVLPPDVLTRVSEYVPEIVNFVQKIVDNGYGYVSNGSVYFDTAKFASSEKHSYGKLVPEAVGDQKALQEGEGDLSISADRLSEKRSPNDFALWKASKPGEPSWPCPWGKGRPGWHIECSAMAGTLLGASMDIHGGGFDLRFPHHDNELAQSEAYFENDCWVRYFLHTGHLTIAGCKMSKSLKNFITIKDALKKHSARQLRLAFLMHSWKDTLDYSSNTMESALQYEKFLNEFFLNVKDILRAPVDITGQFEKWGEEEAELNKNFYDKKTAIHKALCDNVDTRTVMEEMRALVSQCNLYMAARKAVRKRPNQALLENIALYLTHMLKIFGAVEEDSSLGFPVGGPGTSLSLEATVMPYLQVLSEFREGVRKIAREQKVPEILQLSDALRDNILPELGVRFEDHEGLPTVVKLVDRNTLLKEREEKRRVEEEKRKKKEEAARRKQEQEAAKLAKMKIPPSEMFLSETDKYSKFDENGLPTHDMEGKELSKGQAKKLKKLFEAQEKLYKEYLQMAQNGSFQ
Chain of UniProt P40227 (P40227 whole entry, looked up): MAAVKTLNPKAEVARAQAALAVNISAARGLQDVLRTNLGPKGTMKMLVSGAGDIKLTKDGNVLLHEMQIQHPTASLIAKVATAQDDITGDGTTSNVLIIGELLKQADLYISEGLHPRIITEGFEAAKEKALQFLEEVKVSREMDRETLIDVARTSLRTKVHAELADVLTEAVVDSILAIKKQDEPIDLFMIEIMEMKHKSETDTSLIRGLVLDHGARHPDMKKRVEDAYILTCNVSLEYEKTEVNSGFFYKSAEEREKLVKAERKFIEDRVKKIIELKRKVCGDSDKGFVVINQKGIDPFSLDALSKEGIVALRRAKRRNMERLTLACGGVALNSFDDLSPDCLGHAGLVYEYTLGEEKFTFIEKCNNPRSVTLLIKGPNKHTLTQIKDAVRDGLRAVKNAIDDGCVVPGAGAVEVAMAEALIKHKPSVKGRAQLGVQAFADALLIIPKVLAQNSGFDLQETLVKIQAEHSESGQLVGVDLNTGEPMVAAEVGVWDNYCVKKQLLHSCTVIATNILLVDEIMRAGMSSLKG
Chain of UniProt Q8N4J0 (Q8N4J0 whole entry, looked up): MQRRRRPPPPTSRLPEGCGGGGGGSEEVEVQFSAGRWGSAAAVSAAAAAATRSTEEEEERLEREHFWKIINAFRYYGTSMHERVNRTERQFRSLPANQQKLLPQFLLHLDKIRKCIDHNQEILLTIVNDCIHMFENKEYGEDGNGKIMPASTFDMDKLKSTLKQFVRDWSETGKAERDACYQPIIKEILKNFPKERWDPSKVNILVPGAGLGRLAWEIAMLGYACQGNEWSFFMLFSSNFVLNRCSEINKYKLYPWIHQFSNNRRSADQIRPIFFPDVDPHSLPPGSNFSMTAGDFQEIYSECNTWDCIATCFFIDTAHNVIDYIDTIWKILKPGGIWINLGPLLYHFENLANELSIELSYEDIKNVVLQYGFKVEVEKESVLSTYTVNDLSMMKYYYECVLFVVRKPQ
Chain of UniProt O75909 (O75909 whole entry, looked up): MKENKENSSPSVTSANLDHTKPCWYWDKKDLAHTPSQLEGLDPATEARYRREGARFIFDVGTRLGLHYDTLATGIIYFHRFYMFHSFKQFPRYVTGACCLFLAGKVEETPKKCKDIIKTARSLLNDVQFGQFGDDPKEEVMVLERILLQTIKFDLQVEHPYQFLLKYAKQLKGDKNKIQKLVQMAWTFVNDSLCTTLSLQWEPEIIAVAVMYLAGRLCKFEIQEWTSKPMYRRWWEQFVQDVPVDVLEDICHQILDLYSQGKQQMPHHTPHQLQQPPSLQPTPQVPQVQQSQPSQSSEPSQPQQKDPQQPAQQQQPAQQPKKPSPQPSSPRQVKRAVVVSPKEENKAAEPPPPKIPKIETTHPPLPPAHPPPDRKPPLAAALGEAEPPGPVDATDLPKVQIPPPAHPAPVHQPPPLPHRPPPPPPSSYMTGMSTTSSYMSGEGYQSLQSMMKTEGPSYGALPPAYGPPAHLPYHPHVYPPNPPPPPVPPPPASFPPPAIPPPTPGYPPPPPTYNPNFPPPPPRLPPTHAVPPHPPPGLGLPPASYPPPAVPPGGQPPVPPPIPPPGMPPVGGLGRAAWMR

| Target | log2 fold change (vemurafenib) | log2 fold change [1] | log2 fold change (barasertib) | log2 fold change [2] | log2 fold change (volasertib) | log2 fold change [3] | log2 fold change [4] | log2 fold change [5] | log2 fold change (saracatinib) | log2 fold change (sotrastaurin) | log2 fold change (alvocidib) | log2 fold change (Tubastatin A) | log2 fold change [6] | log2 fold change (defactinib) | log2 fold change [7] | log2 fold change (encorafenib) | log2 fold change [8] | log2 fold change (alisertib) | log2 fold change [9] | log2 fold change (gefitinib) |
| --- | --- | --- | --- | --- | --- | --- | --- | --- | --- | --- | --- | --- | --- | --- | --- | --- | --- | --- | --- | --- |
| C19orf54 (UniProt Q5BKX5) | 0.08 | -0.028 | 0.002 | -0.043 | -0.058 | -0.06 | 0.013 | 0.003 | -0.027 | -0.027 | -0.032 | 0.004 | 0.048 | -0.039 | 0.023 | 0.024 | 0.151 | -0.099 | 0.069 | 0.08 |
| BORCS5 (UniProt Q969J3) | 0.044 | 0.005 | 0.201 (active) | 0.057 | 0.027 | -0.01 | 0.075 | -0.055 | 0.013 | 0.017 | -0.012 | 0.043 | -0.001 | 0.067 | 0.032 | 0.074 | -0.09 | -0.014 | 0.01 | -0.079 |
| BAG4 (UniProt O95429) | -0.055 | 0 | 0.048 | 0.004 | -0.003 | 0.036 | -0.037 | 0.102 | 0.018 | -0.043 | 0.04 | -0.096 | -0.01 | -0.001 | 0.023 | -0.032 | 0.005 | -0.023 | 0.003 | 0.039 |
| CARNMT1 (UniProt Q8N4J0) | 0.04 | 0.008 | -0.012 | -0.013 | -0.005 | -0.044 | -0.422 (active) | 0.063 | 0.04 | 0.017 | -0.167 | 0.045 | -0.021 | -0.03 | -0.021 | 0.051 | 0.015 | -0.022 | 0.026 | 0.009 |
| CCPG1 isoform 5 (UniProt Q9ULG6) | 0.082 | -0.038 | 0.034 | 0.066 | 0 | 0.071 | -0.081 | 0.04 | 0.049 | 0.051 | 0.029 | 0.006 | 0.028 | -0.03 | -0.02 | 0.049 | -0.165 | -0.073 | 0.303 (active) | -0.061 |
| CCNB1 (UniProt P14635) | 0.032 | -0.021 | 0.019 | 0.03 | -0.043 | -0.031 | -0.023 | -0.012 | 0.002 | -0.038 | -0.015 | 0.021 | -0.003 | -0.117 | 0.028 | 0.029 | -0.023 | 0 | 0.407 (active) | -0.024 |
| C15orf41 (UniProt Q9Y2V0) | 0.151 | 0.005 | 0.095 | -0.089 | 0.041 | -0.049 | -0.143 | 0.037 | -0.018 | -0.016 | -0.002 | -0.036 | 0.039 | -0.13 | 0.002 | 0.126 | -0.043 | 0.023 | 0.09 | 0.006 |
| CCNK isoform 4 (UniProt O75909) | -0.013 | 0.006 | -0.028 | 0.04 | -0.009 | -0.007 | -0.185 | 0.095 | 0.049 | 0.004 | -0.094 | -0.004 | 0.01 | -0.011 | 0.009 | 0.017 | -0.035 | 0.071 | 0 | 0.046 |
| CAPN15 (UniProt O75808) | 0.04 | -0.046 | 0.077 | -0.007 | 0.027 | 0.013 | 0.037 | 0.016 | 0.032 | -0.091 | -0.01 | -0.043 | 0.001 | -0.014 | 0.19 | -0.029 | 0.03 | -0.03 | 0.024 | -0.024 |
| CHAC2 (UniProt Q8WUX2) | -0.028 | -0.004 | -0.006 | -0.044 | 0.006 | 0.02 | 0.649 (active) | -0.154 | -0.018 | -0.031 | 0.223 | 0.019 | 0.092 | 0.028 | 0.019 | 0.06 | 0.003 | -0.039 | -0.007 | 0 |
| BCKDK (UniProt O14874) | -0.036 | 0.002 | -0.028 | 0.203 | -0.037 | 0.067 | -0.033 | 0.059 | 0.031 | 0.028 | 0.029 | -0.117 | -0.005 | 0.029 | -0.098 | -0.061 | 0.066 | 0.023 | -0.027 | 0.053 |
| CCT6A (UniProt P40227) | -0.026 | -0.005 | -0.03 | -0.006 | 0.024 | 0.011 | -0.024 | -0.002 | -0.004 | -0.001 | 0.027 | 0.025 | 0.006 | -0.018 | -0.001 | -0.015 | -0.024 | 0.012 | -0.003 | -0.021 |
| BOLA2 (UniProt Q9H3K6) | -0.086 | -0.043 | 0.129 | -0.068 | 0.004 | 0.067 | 0.604 (active) | -0.04 | -0.033 | -0.038 | 0.02 | 0.015 | -0.065 | 0.023 | -0.052 | 0.036 | -0.057 | -0.006 | 0.009 | -0.03 |
| CARS isoform 3 (UniProt P49589) | 0.011 | 0.004 | -0.032 | -0.01 | -0.052 | 0.02 | 0.004 | -0.029 | 0.005 | 0.041 | 0.006 | -0.041 | 0.001 | -0.013 | -0.01 | -0.013 | 0.213 (active) | 0.003 | -0.005 | -0.019 |
| CHCHD4 isoform 2 (UniProt Q8N4Q1) | 0.144 | 0.015 | 0.109 | 0.072 | 0.057 | -0.1 | -0.415 (active) | 0.228 | 0.05 | -0.007 | -0.145 | 0.026 | 0.027 | -0.044 | 0.045 | 0.062 | -0.039 | 0.024 | 0.016 | -0.015 |
| CEP76 (UniProt Q8TAP6) | -0.099 | -0.023 | 0.085 | -0.093 | 0 | -0.026 | -0.04 | 0.053 | 0.047 | 0.085 | -0.031 | -0.015 | 0.03 | 0.084 | -0.023 | -0.006 | 0.005 | 0.002 | 0 | 0.001 |
